According to PubChem BioAssay (NCATS):
Inconclusive results are not listed. Activity calls are given as the source filed them. Unless noted, the call rests on the fitted dose curve; in most records, active means well fitted curve in the direction sought with a large enough effect; inconclusive means small, poorly fitted or top-dose-only effect, or another doubt; inactive means no such curve, though single readings can be large; an effect the other way counts as inactive or inconclusive.

Experiments:
[1] = Cell Viability - BJ (AID 421; calls by dose curve;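 further: potency means the concentration at half of the fitted maximal effect; cells exposed to compound for 40 hours at 37 °C before readout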); conditions: BJ fibroblast viability, qHTS
How it was run: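 Cytotoxicity as drop in intracellular ATP (CellTiter-Glo, 20 min RT) after 40 hr compound exposure of BJ fibroblasts at 37 °C. Titrations scaled between DMSO and 100 uM tamoxifen, Hill-fitted for AC50.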

[2] = Cell Viability - Jurkat (AID 426;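 active means dose-dependent loss of cell ATP signal giving a full or clear fitted curve, ranked by lower potency value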; further: potency means the concentration at half of the fitted maximal effect); conditions: qHTS
How it was run: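 Jurkat (Clone E6-1) cells, 5000/well in complete medium, exposed to compounds for 40 hr at 37C; intracellular ATP measured by CellTiter-Glo luminescence after 20 min at room temperature. AC50 from Hill fits.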

[3] = Cell Viability - Hek293 (AID 427;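 active means compounds whose dose-response curve shows a full or clear partial loss of cell viability, called from curve shape rather than a numeric limit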;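 further: potency means the concentration at half of the fitted maximal effect; cells exposed to compound for 40 hours at 37 °C before reading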); conditions: qHTS
How it was run: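 Luminescent ATP content (CellTiter-Glo, 20 min at room temperature) was measured after a 40 hr, 37 °C compound exposure of HEK293 cells. AC50 values came from Hill-equation fits of qHTS concentration-response data normalized to DMSO and 100 uM tamoxifen.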

[4] = Cell Viability - HepG2 (AID 433; calls by dose curve;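 further: potency means the concentration at half of the fitted maximal effect; potency for ATP loss meaning cytotoxicity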); conditions: qHTS
How it was run: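 In this qHTS format, a 40 h, 37 °C compound incubation of HepG2 cells in complete medium precedes a 20 min CellTiter-Glo step at room temperature. Tamoxifen and doxorubicin serve as positive controls; Hill-equation fits yield AC50.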

[5] = Cell Viability - MRC5 (AID 434; calls by dose curve;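 further: potency means the concentration at half of the fitted maximal effect; potency reflects cytotoxicity seen as loss of intracellular ATP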); conditions: MRC5 lung fibroblast viability, qHTS
How it was run: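 MRC5 normal human lung fibroblasts (1500/well) were treated with compounds for 40 hr at 37 °C in complete medium, and viable cells were measured as intracellular ATP by CellTiter-Glo luminescence. AC50 came from Hill fits, normalized to DMSO and 100 uM tamoxifen.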

[6] = target: Mitogen-activated protein kinase 10 (Mus musculus) (UniProt Q61831); experiment: JNK3 AlphaScreen Assay (AID 530; active means well fitted curve in either direction with a large enough effect, not every such curve was filed as active;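 further: kinase came from lysate of stimulated human HepG2 cells; signal reports phosphorylation of biotinylated GST-cJun 1-79 at Ser73 with 10 µM ATP; on the % scale 0 is the no-effect control and ±100 the full control effect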)
How it was run: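 Inhibitors reduce antibody binding to phosphorylated biotin-cJun, lowering AlphaScreen luminescence. Lysates from HepG2 cells pre-activated by IL-1beta plus TNF-alpha supplied JNK3; compounds were titrated.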

[7] = Cell Viability - N2a (AID 540); conditions: N2a mouse neuroblastoma cell viability; activity change, negative = cytotoxicity: at 92.2 µM (top of the series);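 further: plate controls were DMSO alone for no effect and tamoxifen control for full effect; nearly all actives have a fitted effect of over 45% in size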
How it was run: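 Mouse neuroblastoma N2a cells, 1500/well, exposed to compounds 40 h at 37 °C in complete medium. Viability measured as cellular ATP by CellTiter-Glo luminescence; AC50 from Hill fits of concentration-response.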

[8] = Cell Viability - NIH 3T3 (AID 541); conditions: NIH 3T3 cell viability, qHTS; activity change, negative = cytotoxicity: at 92.2 µM (top of the series);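 further: plate controls were DMSO alone for no effect and tamoxifen positive control for full effect; nearly all actives have a fitted effect of over 25% in size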
How it was run: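 Mouse NIH 3T3 fibroblasts, 1000 cells/well, rested 5 hr at 37 °C, then exposed to compound for 40 hr at 37 °C in complete medium. Viability read as intracellular ATP by CellTiter-Glo luminescence; AC50 from Hill-equation fits of concentration-response data.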

[9] = Cell Viability - HUV-EC-C (AID 542); further: on the % scale 0 is the no-effect control and ±100 the full control effect; nearly all actives have a fitted effect of over 35% in size
How it was run: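 HUV-EC-C human vascular endothelial cells, 1000/well, exposed to compound for 40 hr at 37 °C in complete medium. Intracellular ATP was read by CellTiter-Glo luminescence. AC50 came from Hill-equation fits of concentration-response data.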

[10] = Cell Viability - H-4-II-E (AID 543); further: on the % scale 0 is the no-effect control and ±100 the full control effect; nearly all actives have a fitted effect of over 35% in size
How it was run: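 Rat hepatoma H-4-II-E cells, 1500 per well, treated 40 h at 37 °C in complete medium. Cellular ATP read by CellTiter-Glo luminescence; AC50 from Hill fits of concentration-response.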

[11] = Cell Viability - SH-SY5Y (AID 544); further: nearly all actives have a fitted effect of over 55% in size
How it was run: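 SH-SY5Y human neuroblastoma cells (1500/well) incubated 5 h, then compound-treated 40 h at 37 °C in complete medium. Viability read as intracellular ATP by CellTiter-Glo luminescence after 20 min; AC50 from Hill-equation fits of qHTS concentration-response.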

[12] = Cell Viability - Renal Proximal Tubule (AID 545); conditions: renal proximal tubule cells viability, primary cells of rat origin; at 91.7 µM (top of the series); further: nearly all actives have a fitted effect of over 40% in size
How it was run: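 In this qHTS format, normal rat kidney-derived proximal tubule cells in complete culture medium receive compound titrations, then sit 40 hours at 37 °C before luciferase-based ATP quantitation; potency is reported as AC50 from concentration-response curves.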

[13] = Cell Viability - Mesenchymal (AID 546); conditions: mesenchymal cells viability, qHTS; activity change, negative = cytotoxicity: at 91.7 µM (top of the series);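 further: cells exposed to compound for 40 hours before reading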
How it was run: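 Normal human renal glomerulus-derived kidney mesenchymal cells, 1000 per well in complete medium, were treated with compounds for 40 hr at 37 °C. Viability was read as intracellular ATP by CellTiter-Glo luminescence; AC50 values came from Hill-equation fits of qHTS concentration-response data.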

[14] = Cellular Toxicity (caspase-3) HepG2 (AID 654);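 further: cells exposed to compound for 16 hours before reading; 0% = DMSO alone and 100% = caspase signal from 100 µM tamoxifen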
How it was run: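 HepG2 cells (1500/well) were treated 16 h at 37 °C in complete medium, then caspase 3/7 activity was read by Caspase-Glo luminescence. Data were normalized to DMSO and 100 uM tamoxifen; AC50 came from Hill-equation fits of qHTS concentration-response.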

[15] = Cellular Toxicity (caspase-3) Jurkat (AID 655); conditions: Jurkat caspase-3 activation, luminescence, DMSO = 0%, tamoxifen = 100%; at 92.2 µM (top of the series);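 further: cells exposed to compound for 16 h at 37 °C before reading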
How it was run: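 qHTS in human Jurkat T-cell leukemia line: 16 hr compound treatment at 37 °C, caspase-3/7 activity measured by Caspase-Glo luminescence. AC50 derived from Hill equation.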

[16] = Cellular Toxicity (caspase-3) HUV-EC-C (AID 656)
How it was run: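 Concentration-dependent caspase 3/7 induction was assessed in HUV-EC-C cells exposed for 16 hours. Data scaled between DMSO and tamoxifen (100 uM) controls.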

[17] = Cellular Toxicity (caspase-3) SHSY5Y (AID 657)
How it was run: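 Readout: caspase-cleaved peptide-aminoluciferin substrate driving luciferase light in SH-SY5Y neuroblastoma cells after 16 h treatment. Response normalized to DMSO and 10 uM staurosporine controls.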

[18] = Cellular Toxicity (caspase-3) BJ (AID 658);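 further: 0% = DMSO basal and 100% = 10 µM staurosporine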
How it was run: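 Luminescent aminoluciferin-substrate cleavage reports caspase 3/7 activity in normal human BJ fibroblasts after 16 hr compound exposure at 37 °C. Normalized to DMSO (basal) and 10 uM staurosporine (100%); AC50 from Hill fit of concentration-response.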

[19] = Cellular Toxicity (caspase-3) MRC-5 (AID 659);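 further: 0% = DMSO basal and 100% = 10 µM staurosporine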
How it was run: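 Luminescence from caspase-cleaved aminoluciferin substrate (Caspase-Glo 3/7, 1 hr RT) reports caspase 3/7 activity in MRC-5 lung fibroblasts after 16 hr compound exposure. Normalized to DMSO basal and 10 uM staurosporine as 100%; AC50 from Hill fits.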

[20] = Cellular Toxicity (caspase-3) Mesangial (AID 660);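 further: cells exposed to compound for 16 h before the caspase read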
How it was run: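 Human renal glomerular mesangial cells, 1000/well, 5 h at 37 C before 16 h compound treatment. Caspase-Glo 3/7 luminescence after 20 min; normalized to DMSO and 100 uM tamoxifen, AC50 from Hill fit.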

[21] = Cellular Toxicity (caspase-3) SK-N-SH (AID 661);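 further: 0% = DMSO basal and 100% = 10 µM staurosporine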
How it was run: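 Human SK-N-SH neuroblastoma cells, 1500/well, were exposed to compounds for 16 hours at 37 °C. Caspase-Glo 3/7 luminescence was normalized to DMSO (basal) and 10 uM staurosporine (100%), and AC50 came from a Hill fit.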

[22] = Cellular Toxicity (caspase-3) H-4-II-E (AID 663); conditions: Potency: caspase-3 activation;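 further: cells exposed to compound for 16 hr before readout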
How it was run: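 Luminescence from caspase-cleaved aminoluciferin substrate, read 20 min after reagent addition, reports caspase 3/7 activation in rat H-4-II-E cells after 16 hr compound exposure. Normalized to DMSO (basal) and 100 uM tamoxifen (100%); AC50 from Hill fits.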

O=S(=O)(O)c1ccccc1
inactive: Potency [1] > 92 µM | Potency [2] > 92 µM | Potency [3] > 92 µM | Potency [4] > 92 µM | Potency [5] > 92 µM | Potency [6] | activity change, negative = cytotoxicity [7] -0.532% | Potency [8] | outcome [9] | Potency [10] | Potency [11] | activity change, negative = cytotoxicity [12] -1.46% | activity change, negative = cytotoxicity [13] 0.153% | outcome [14] | caspase-3 activation [15] 0.148% | outcome [16] | outcome [17] | outcome [18] | outcome [19] | outcome [20] | outcome [21] | Potency [22]
